Measured values taken from PubChem BioAssay (EPA / NIEHS).
“And” between values parts separate entries of the source, which are not always exact repeats. Identical values can stand only once. Records with an inconclusive call do not appear. The source made the active and inactive calls. How the source made its calls, unless noted: active means hit-call score of the fitted dose curve at least 0.9, where 1 is the maximum; inactive means score below 0.9.

Columns and labels:
[1] = read-out: Monocyte Chemoattractant Protein-1 (MCP1), CCL2 (gene 6347); test: BSK_SAg_MCP1: BioMAP Diversity Plus: SAg Assay for Monocyte Chemoattractant Protein-1 (MCP1) Biomarker Activity (AID 2283090); conditions: primary human HUVEC with PBMC; actives raise or lower the signal
Outline: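 MCP-1 levels in the endothelial–PBMC SAg co-culture were quantified by ELISA at 24 h post-dosing; both increases and decreases versus DMSO scored. Cytotoxicity monitored by SRB total protein in parallel cultures.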

[2] = read-out: E-selectin (Homo sapiens) (UniProt P16581); test: BSK_SAg_Eselectin: BioMAP Diversity Plus: SAg Assay for Eselectin Biomarker Activity (AID 2283091); conditions: primary human HUVEC with PBMC; actives raise or lower the signal
Outline: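 Co-culture: HUVEC + PBMC. Dose compound; 24 h. ELISA for E-selectin. Bidirectional fit vs DMSO.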

[3] = read-out: Monokine induced gamma interferon (MIG), CXCL9 (gene 4283); test: BSK_SAg_MIG: BioMAP Diversity Plus: SAg Assay for Monokine induced gamma interferon (MIG) Biomarker Activity (AID 2283092); conditions: primary human HUVEC with PBMC; actives raise or lower the signal
Outline: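 Measures CXCL9 protein by ELISA in a human vascular primary-cell co-culture (umbilical vein endothelium with PBMC) 24 h after chemical addition. Activity is scored up or down from the DMSO control.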

[4] = BSK_SAg_PBMCCytotoxicity: PBMC Cytotoxicity Assessment in the BioMAP Diversity Plus: SAg Assay (AID 2283093); conditions: primary human HUVEC with PBMC;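 further: PBMC viability measured as Alamar Blue reduction fluorescence at 546/580 nm; fitted both ways against DMSO so a hit may be loss or gain of signal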;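 on AC50: PBMC superantigen activated with SEB plus TSST-1 one hour after compound addition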
Outline: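 Compound added to 75,000 PBMC/well for 1 h; SEB and TSST-1 then added at 20 ng/mL final each; 90 h incubation; Alamar Blue 6 h; read 546/580 nm ex/em. Activity fitted bidirectionally relative to DMSO baseline.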

[5] = read-out: Interleukin-8 (IL8), CXCL8 (gene 3576); test: BSK_SAg_IL8: BioMAP Diversity Plus: SAg Assay for Interleukin-8 (IL8) Biomarker Activity (AID 2283094); conditions: primary human HUVEC with PBMC; actives raise or lower the signal
Outline: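 Human umbilical vein endothelial cells co-cultured with peripheral blood mononuclear cells; IL-8 measured by ELISA 24 h after chemical dosing. Bidirectional concentration-response fitting used DMSO as negative control and activity baseline.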

[6] = BSK_SAg_SRB: Viability Assessment in the BioMAP Diversity Plus: SAg Assay (AID 2283096); conditions: primary human HUVEC with PBMC;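 further: cells read one day after compound addition; hits may be either gain or loss of signal compared with DMSO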
Outline: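 Total protein by sulforhodamine B staining, 24 h after dosing, in HUVEC–PBMC co-culture; DMSO-referenced bidirectional fitting.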

[7] = target: human CYP2D6, CYP2D6 (gene 1565) (UniProt P10635); test: NVS_ADME_hCYP2D6: NovaScreen (NVS) CYP450-related Enzyme Activity (ADME) Assay for human CYP2D6 (AID 2283107; active means hit-call score of the fitted dose curve at least 0.9, where 1 is the maximum)
human CYP2D6, CYP2D6 (gene 1565), sequence (P10635 whole entry, looked up): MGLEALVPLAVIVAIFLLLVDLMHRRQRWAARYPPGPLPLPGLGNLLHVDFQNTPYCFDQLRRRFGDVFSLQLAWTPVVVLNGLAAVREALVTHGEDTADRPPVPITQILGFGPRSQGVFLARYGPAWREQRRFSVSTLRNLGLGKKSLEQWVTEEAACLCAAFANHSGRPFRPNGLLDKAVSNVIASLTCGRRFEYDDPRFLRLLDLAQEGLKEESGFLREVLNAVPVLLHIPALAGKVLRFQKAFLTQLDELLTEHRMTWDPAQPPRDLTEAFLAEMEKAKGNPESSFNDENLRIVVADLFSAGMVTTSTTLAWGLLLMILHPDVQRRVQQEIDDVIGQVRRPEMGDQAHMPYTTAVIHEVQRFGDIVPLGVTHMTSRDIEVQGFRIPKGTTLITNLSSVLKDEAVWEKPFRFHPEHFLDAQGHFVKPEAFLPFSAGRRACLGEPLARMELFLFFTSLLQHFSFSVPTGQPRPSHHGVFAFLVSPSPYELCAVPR
Outline: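 Insect-cell recombinant enzyme + fluorogenic substrate, cell-free; 1 h incubation; fluorescence intensity readout. Acetonitrile = neg. ctrl/baseline. Single-point 10 uM, duplicate; follow-up concentration series.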

[8] = target: human CYP19A1, CYP19A1 (gene 1588) (UniProt P11511); test: NVS_ADME_hCYP19A1: NovaScreen (NVS) CYP450-related Enzyme Activity (ADME) Assay for human CYP19A1 (AID 2283098; active means hit-call score of the fitted dose curve at least 0.9, where 1 is the maximum;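 on AC50: potency for inhibitors seen as loss of fluorescent enzyme signal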)
human CYP19A1, CYP19A1 (gene 1588), sequence (P11511 whole entry, looked up): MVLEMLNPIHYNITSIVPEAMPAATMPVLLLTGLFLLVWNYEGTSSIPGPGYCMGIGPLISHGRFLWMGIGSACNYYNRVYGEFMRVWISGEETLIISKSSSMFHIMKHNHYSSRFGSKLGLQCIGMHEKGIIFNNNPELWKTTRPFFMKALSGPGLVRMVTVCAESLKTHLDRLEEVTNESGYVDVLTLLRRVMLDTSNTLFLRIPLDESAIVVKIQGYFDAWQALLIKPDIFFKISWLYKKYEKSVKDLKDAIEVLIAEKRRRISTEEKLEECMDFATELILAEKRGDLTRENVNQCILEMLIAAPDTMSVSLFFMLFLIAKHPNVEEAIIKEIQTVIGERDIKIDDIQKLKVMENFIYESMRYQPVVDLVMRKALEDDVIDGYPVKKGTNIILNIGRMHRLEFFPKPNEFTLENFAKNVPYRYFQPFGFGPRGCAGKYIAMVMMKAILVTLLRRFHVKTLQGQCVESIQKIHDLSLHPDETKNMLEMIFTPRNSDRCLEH
Outline: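 Biochem, cell-free; recombinant enzyme + specific substrate; fluorescence intensity at 0.5 h post-dose; 10 uM duplicate primary, conc. series for actives; acetonitrile = negative control/baseline; positive and negative controls on every plate.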

[9] = target: human CYP1A1, CYP1A1 (gene 1543) (UniProt P04798); test: NVS_ADME_hCYP1A1: NovaScreen (NVS) CYP450-related Enzyme Activity (ADME) Assay for human CYP1A1 (AID 2283100; active means hit-call score of the fitted dose curve at least 0.9, where 1 is the maximum)
human CYP1A1, CYP1A1 (gene 1543), sequence (P04798 whole entry, looked up): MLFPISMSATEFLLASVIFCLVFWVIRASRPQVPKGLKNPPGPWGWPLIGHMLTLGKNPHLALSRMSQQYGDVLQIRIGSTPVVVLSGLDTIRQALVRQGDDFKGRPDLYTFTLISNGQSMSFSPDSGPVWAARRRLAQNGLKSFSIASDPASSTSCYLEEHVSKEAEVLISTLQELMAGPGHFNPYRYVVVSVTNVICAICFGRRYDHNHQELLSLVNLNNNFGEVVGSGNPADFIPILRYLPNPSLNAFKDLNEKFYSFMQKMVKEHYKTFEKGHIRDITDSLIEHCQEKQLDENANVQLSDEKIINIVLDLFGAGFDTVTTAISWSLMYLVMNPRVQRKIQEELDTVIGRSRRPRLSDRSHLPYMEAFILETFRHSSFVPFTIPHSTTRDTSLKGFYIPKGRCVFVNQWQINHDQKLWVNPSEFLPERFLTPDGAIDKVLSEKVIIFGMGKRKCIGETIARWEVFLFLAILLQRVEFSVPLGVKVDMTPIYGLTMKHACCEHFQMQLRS
Outline: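 Recombinant hCYP1A1 + fluorogenic substrate, cell-free; 1 h; fluorescence read. Single-point 10 uM (duplicate) → concentration series, max 20 uM. Acetonitrile negative control.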

[10] = target: Cytochrome P450 2C18 (Homo sapiens) (UniProt P33260); test: NVS_ADME_hCYP2C18: NovaScreen (NVS) CYP450-related Enzyme Activity (ADME) Assay for human CYP2C18 (AID 2283103)
Cytochrome P450 2C18 (Homo sapiens), sequence (P33260 whole entry, looked up): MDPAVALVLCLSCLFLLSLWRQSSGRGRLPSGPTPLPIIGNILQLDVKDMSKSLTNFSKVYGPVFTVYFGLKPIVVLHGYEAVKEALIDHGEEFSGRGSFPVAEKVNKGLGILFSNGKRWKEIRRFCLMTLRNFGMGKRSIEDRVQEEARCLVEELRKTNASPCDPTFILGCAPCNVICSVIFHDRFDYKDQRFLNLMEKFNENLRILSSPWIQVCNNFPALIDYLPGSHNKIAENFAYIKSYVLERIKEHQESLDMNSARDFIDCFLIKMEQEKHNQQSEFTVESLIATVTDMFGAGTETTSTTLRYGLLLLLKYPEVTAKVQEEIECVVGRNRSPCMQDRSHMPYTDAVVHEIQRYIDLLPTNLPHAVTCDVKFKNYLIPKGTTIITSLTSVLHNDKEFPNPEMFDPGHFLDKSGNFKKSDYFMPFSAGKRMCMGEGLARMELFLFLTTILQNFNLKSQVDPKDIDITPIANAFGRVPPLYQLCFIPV
Outline: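 Cell-free recombinant human CYP2C18 with fluorogenic substrate; fluorescence intensity read 0.5 h after dosing. Single-point screen at 10 uM in duplicate, then concentration-response up to 20 uM; loss of signal fitted against acetonitrile baseline.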

[11] = target: human CYP2C9, CYP2C9 (gene 1559) (UniProt P11712); test: NVS_ADME_hCYP2C9: NovaScreen (NVS) CYP450-related Enzyme Activity (ADME) Assay for human CYP2C9 (AID 2283108; active means hit-call score of the fitted dose curve at least 0.9, where 1 is the maximum)
human CYP2C9, CYP2C9 (gene 1559), sequence (P11712 whole entry, looked up): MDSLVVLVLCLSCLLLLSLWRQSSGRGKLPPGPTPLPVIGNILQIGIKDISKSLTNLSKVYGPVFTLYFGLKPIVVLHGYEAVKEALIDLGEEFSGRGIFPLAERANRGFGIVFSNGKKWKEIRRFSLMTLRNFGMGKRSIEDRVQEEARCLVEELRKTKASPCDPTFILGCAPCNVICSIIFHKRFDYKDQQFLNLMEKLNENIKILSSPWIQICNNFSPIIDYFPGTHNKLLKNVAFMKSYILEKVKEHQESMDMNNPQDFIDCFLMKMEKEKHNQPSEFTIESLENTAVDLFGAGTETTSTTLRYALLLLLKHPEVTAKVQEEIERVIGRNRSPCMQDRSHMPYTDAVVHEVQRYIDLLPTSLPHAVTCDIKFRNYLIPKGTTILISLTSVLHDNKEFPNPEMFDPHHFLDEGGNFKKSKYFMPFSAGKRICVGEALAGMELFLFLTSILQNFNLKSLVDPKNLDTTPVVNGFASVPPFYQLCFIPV
Outline: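 Fluorescence readout of CYP2C9 activity (SF9-expressed human enzyme) at 0.75 h. The primary screen used 10 uM in duplicate, with concentration-response follow-up for actives; acetonitrile was the negative control.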

[12] = target: Cytochrome P450 3A4 (Homo sapiens) (UniProt P08684); test: NVS_ADME_hCYP3A4: NovaScreen (NVS) CYP450-related Enzyme Activity (ADME) Assay for human CYP3A4 (AID 2283110; active means hit-call score of the fitted dose curve at least 0.9, where 1 is the maximum)
Cytochrome P450 3A4 (Homo sapiens), sequence (P08684 whole entry, looked up): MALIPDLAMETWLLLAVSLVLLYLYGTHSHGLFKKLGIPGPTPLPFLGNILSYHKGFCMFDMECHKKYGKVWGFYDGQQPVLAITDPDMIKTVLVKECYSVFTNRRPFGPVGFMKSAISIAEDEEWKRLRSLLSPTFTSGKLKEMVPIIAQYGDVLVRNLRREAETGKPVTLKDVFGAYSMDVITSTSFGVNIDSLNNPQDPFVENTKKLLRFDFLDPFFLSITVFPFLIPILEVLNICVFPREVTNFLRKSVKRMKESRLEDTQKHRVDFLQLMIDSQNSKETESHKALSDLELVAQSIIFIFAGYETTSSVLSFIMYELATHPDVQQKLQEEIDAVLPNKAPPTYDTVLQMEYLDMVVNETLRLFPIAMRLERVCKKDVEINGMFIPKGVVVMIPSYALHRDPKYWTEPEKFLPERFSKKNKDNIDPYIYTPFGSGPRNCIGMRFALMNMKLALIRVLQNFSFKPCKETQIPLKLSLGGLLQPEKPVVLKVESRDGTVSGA
Outline: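 Compounds were first screened in duplicate at 10 uM against recombinant CYP3A4 produced in insect cells, then actives were run in concentration series. Enzyme activity was measured by fluorescence after 0.33 hour, with acetonitrile as baseline.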

[13] = target: Cytochrome P450 2C19 (Homo sapiens) (UniProt P33261); test: NVS_ADME_hCYP2C19: NovaScreen (NVS) CYP450-related Enzyme Activity (ADME) Assay for human CYP2C19 (AID 2283113; active means hit-call score of the fitted dose curve at least 0.9, where 1 is the maximum;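 further: potency for inhibition seen as loss of fluorescent signal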)
Outline: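 Fluorescence intensity was measured 1 hour after chemicals were added to insect-cell-derived recombinant CYP2C19 with fluorogenic substrate. Decreased signal versus acetonitrile control was taken as reduced enzyme activity; initial testing used 10 uM in duplicate.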

[14] = target: rat CYP2A1, Cyp2a1 (gene 24894) (UniProt P11711); test: NVS_ADME_rCYP2A1: NovaScreen (NVS) CYP450-related Enzyme Activity (ADME) Assay for rat CYP2A1 (AID 2283114)
rat CYP2A1, Cyp2a1 (gene 24894), sequence (P11711 whole entry, looked up): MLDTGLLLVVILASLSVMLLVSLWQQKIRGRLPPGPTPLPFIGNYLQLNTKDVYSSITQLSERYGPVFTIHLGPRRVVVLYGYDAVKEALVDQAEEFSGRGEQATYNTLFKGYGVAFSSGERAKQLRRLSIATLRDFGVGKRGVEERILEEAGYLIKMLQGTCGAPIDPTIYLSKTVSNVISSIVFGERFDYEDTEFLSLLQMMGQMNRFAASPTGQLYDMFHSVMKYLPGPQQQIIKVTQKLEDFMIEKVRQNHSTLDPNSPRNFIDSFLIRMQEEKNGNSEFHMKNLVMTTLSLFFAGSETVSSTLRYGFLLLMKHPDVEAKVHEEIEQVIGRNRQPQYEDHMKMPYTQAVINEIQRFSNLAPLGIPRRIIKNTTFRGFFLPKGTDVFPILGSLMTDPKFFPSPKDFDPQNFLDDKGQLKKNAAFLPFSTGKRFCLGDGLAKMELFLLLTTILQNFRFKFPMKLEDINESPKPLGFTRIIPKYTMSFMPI
Outline: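 Recombinant rat CYP2A1, cell-free, fluorogenic substrate turnover read by fluorescence intensity 0.75 h after dosing. Primary screen at 10 uM in duplicate; actives rerun as concentration-response up to 20 uM; loss of signal versus acetonitrile control.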

[15] = target: human CYP2C8, CYP2C8 (gene 1558) (UniProt P10632); test: NVS_ADME_hCYP2C8: NovaScreen (NVS) CYP450-related Enzyme Activity (ADME) Assay for human CYP2C8 (AID 2283104)
Outline: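 Recombinant human CYP2C8 with fluorogenic substrate, 0.5 h, fluorescence intensity; signal loss fitted versus acetonitrile. Screened in duplicate at 10 uM, then actives run in concentration-response up to 20 uM.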

[16] = target: human CYP2J2, CYP2J2 (gene 1573) (UniProt P51589); test: NVS_ADME_hCYP2J2: NovaScreen (NVS) CYP450-related Enzyme Activity (ADME) Assay for human CYP2J2 (AID 2283106; active means hit-call score of the fitted dose curve at least 0.9, where 1 is the maximum)
human CYP2J2, CYP2J2 (gene 1573), sequence (P51589 whole entry, looked up): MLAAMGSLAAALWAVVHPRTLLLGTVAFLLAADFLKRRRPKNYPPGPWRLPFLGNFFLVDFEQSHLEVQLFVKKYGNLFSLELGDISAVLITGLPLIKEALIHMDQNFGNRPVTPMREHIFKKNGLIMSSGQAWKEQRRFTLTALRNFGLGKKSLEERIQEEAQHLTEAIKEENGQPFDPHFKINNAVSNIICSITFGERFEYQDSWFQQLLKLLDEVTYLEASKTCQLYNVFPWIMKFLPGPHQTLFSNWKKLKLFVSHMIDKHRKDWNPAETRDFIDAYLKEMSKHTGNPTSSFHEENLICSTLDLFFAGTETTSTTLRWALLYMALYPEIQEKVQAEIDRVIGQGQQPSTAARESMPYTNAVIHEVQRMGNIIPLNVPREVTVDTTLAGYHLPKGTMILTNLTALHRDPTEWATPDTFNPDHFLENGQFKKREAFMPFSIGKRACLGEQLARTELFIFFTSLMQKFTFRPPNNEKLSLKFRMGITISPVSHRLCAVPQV
Outline: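 Cell-free assay of recombinant CYP2J2 with a fluorogenic substrate, read 1 h after dosing; loss of signal versus acetonitrile. Primary screen at 10 uM in duplicate, then concentration-response up to 20 uM for chemicals passing threshold (e.g., 30% inhibition).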

Measured: AC50

E-selectin (Homo sapiens), sequence (P16581 whole entry, looked up): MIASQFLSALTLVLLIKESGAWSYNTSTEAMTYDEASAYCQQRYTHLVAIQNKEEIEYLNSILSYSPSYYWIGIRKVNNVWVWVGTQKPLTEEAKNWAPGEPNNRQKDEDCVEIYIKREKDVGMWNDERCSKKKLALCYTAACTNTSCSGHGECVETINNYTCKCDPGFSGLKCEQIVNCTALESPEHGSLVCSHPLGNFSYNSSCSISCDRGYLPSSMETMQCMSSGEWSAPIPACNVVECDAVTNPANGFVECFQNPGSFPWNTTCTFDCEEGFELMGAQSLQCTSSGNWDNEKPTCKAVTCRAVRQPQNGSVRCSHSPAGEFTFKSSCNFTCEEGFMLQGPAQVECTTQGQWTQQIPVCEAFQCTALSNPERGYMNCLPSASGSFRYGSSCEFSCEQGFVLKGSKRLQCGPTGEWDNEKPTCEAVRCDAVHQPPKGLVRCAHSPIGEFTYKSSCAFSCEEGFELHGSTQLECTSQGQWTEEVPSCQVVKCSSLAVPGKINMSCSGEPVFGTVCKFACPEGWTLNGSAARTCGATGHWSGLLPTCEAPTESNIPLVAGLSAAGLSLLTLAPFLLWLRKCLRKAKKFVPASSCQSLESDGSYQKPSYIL

CS(=O)(=O)c1cc(C(F)(F)F)ccc1C(=O)c1cnoc1C1CC1
inactive: [1] | [2] | [3] | [4] | [5] | [6] | [7]

COCC(C)N(C(=O)CCl)c1c(C)csc1C (configuration not stated)
active: [2] 10.7 µM
inactive: [1] | [3] | [4] | [5] | [6]

CC(C)(C)C(=O)C(Oc1ccc(Cl)cc1)n1cncn1 (configuration not stated)
active: [8] 2.38 µM | [9] 1.62 µM | [10] 8.28 µM | [11] 6.98 µM and 4.65 µM | [12] 5.81 µM | [13] 1.32 µM
inactive: [1] | [2] | [3] | [4] | [5] | [6]

CCN(CC)c1nc(C)cc(OP(=S)(OC)OC)n1
inactive: [1] | [3] | [4] | [6] | [8]
active: [2] 10.5 µM | [5] 14.1 µM | [11] 7.09 µM | [13] 0.773 µM

CCCCOCN(C(=O)CCl)c1c(CC)cccc1CC
active: [1] 28.5 µM | [2] 18.9 µM | [3] 33.9 µM | [4] 33.2 µM | [5] 31 µM | [6] 28.6 µM | [10] 6.71 µM | [11] 5.52 µM | [12] 9.74 µM | [13] 1.28 µM

N#Cc1c(Cl)cccc1Cl
inactive: [1] | [2] | [3] | [4] | [5] | [6]

O=C1C2CC=CCC2C(=O)N1SC(Cl)(Cl)Cl (configuration not stated)
inactive: [3] | [6] | [8]
active: [2] 26.2 µM | [4] 32.6 µM | [5] 25.3 µM | [11] 10 µM | [13] 16 µM

CC1(C)C(C=C(Cl)Cl)C1C(=O)OC(C#N)c1cccc(Oc2ccccc2)c1 (configuration not stated)
inactive: [1] | [2] | [3] | [4] | [5] | [8]
active: [6] 6.38 µM | [7] 6.07 µM | [11] 12.8 µM | [13] 7.55 µM

CCNC(=O)NC(=O)C(C#N)=NOC
inactive: [1] | [2] | [3] | [4] | [5] | [6]

CO/N=C(/C1=NOCCO1)c1ccccc1Oc1ncnc(Oc2ccccc2Cl)c1F
active: [1] 27.2 µM | [2] 12.7 µM | [3] 34.7 µM | [4] 1.98 µM | [5] 11 µM | [6] 18.3 µM | [10] 0.933 µM | [13] 1.41 µM | [14] 1.57 µM

CNC(=O)N(C)c1nnc(C(C)(C)C)s1
inactive: [1] | [2] | [3] | [4] | [5] | [6]

COP(=S)(OC)SCn1nnc2ccccc2c1=O
active: [2] 10.4 µM | [9] 0.363 µM | [10] 1.93 µM | [15] 6.73 µM | [16] 1.87 µM | [7] 4.19 µM | [11] 5.2 µM | [13] 0.257 µM | [14] 3.24 µM
inactive: [1] | [3] | [4] | [5] | [6]

O=C(Nc1ccccc1-c1ccc(Cl)cc1)c1cccnc1Cl
inactive: [1] | [2] | [3] | [4] | [5] | [6]
active: [13] 0.661 µM

CCNP(=S)(OC)O/C(C)=C/C(=O)OC(C)C (configuration not stated)
inactive: [1] | [2] | [3] | [4] | [5] | [6]
active: [9] 2.43 µM | [10] 2.63 µM | [16] 1.33 µM | [7] 7.62 µM | [11] 1.79 µM | [13] 0.107 µM
